Measured values as given in PubChem BioAssay (NCATS).
Where “and” joins values, the source holds several entries; their conditions need not be identical. Equal values may be shown once. Results filed as inconclusive are left out. The source holds several records for some structures; these can differ, active in one and inactive in another. Calls of active or inactive are those of the source. Unless noted, calls follow the shape of the dose curve; as a rule, active = well fitted curve in the direction sought with a large enough effect; inconclusive = small, poorly fitted or top-dose-only effect, or another doubt; inactive = no such curve, though single readings can be large; an effect the other way counts as inactive or inconclusive.

Tests used:
[1] = Cell Viability - LYMP2-018 (AID 985);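 also: compound exposure lasted 24 hr at 37 °C; plate controls were DMSO only for no effect and tetraoctylammonium bromide at 92 µM for full effect; nearly all actives have a fitted effect of over 50% in size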
Procedure, shortened: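 Human lymphoblastoid cells (2500/well) were pre-incubated 5 hr at 37 C, then exposed to compounds for 24 hr at 37 C in complete medium. Viability was read as intracellular ATP by CellTiter-Glo luminescence; AC50 values came from Hill-equation fits.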

[2] = target: Estrogen receptor (Homo sapiens) (UniProt P03372); assay: qHTS assay for small molecule agonists of estrogen receptor alpha signaling (AID 588514; calls by dose curve; also: nearly all actives have a fitted effect of over 70% in size; also: potency is read from the fitted curve at half-maximal effect;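 as to activation: 0% = vehicle only and 100% = reference agonist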)
Procedure, shortened: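 ER-alpha-UAS-bla GripTite HEK 293 cells in medium with 2% charcoal/dextran-treated FBS were treated with compound titrations at 37 C for 18 hrs; beta-lactamase reporter read by CCF4 fluorescence after 2 hrs at RT.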

[3] = target: Bile acid receptor (Homo sapiens) (UniProt Q96RI1); assay: qHTS assay for small molecule antagonists of farnesoid X receptor signaling (AID 588526; calls by dose curve; also: % is scaled to controls: 0 for no effect and ±100 for the full control effect)
Procedure, shortened: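 Concentration-response titrations were fitted to the Hill equation for half-maximal inhibition and maximal response, with data normalised to 50 uM chenodeoxycholic acid and DMSO control wells. Cells: FXR-UAS-bla HEK293T, dialyzed FBS.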

[4] = target: Glucocorticoid receptor (Homo sapiens) (UniProt P04150); assay: qHTS assay for small molecule antagonists of glucocorticoid receptor signaling (AID 588533; active = well fitted inhibition curve with a large enough effect in the signal ratio, with a control signal flat, not every such curve was filed as active; the % refers to the signal ratio;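 also: cells stimulated with 2 nM dexamethasone as agonist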; also: potency is read from the fitted curve at half-maximal effect)
Procedure, shortened: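 Antagonist-mode qHTS: compound titrations added to GRE-bla HeLa cells, then dexamethasone 2 nM final; 18 h, 37 C. CCF4 FRET fluorescence normalized to dexamethasone and DMSO; IC50 from Hill fit.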

[5] = qHTS assay for small molecule antagonists of peroxisome proliferator-activated receptor delta signaling (AID 588535; active = well fitted inhibition curve with a large enough effect in the signal ratio, with a control signal flat, not every such curve was filed as active; the % refers to the signal ratio;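 as to max response: cells co-treated with a PPAR-delta agonist as stimulator during compound exposure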); conditions: HEK293T PPARd-UAS-bla, beta-lactamase FRET ratio, 18 h; 460 nm channel
Procedure, shortened: (§1)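 GeneBLAzer PPAR-delta-UAS-bla HEK293T cells in medium with 2% charcoal/dextran FBS were preincubated 5 hrs at 37 C, then given compounds, incubated 18 hrs at 37 C, and read by CCF4 beta-lactamase fluorescence; IC50 from Hill fits.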

[6] = target: Peroxisome proliferator-activated receptor delta (Homo sapiens) (UniProt Q03181); assay: as above
Procedure, shortened: as §1

[7] = target: Vitamin D3 receptor (Homo sapiens) (UniProt P11473); assay: qHTS assay for small molecule antagonists of vitamin D receptor signaling (AID 588541; calls by dose curve;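 also: receptor activated by calcitriol during compound treatment; % is scaled to controls: 0 for no effect and ±100 for the full control effect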)
Procedure, shortened: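 VDR-UAS-bla HEK293T cells (2000/well, 2% charcoal-stripped FBS) were treated with titrated compounds plus 1-alpha,25-dihydroxyvitamin D3 (50 nM or 3 nM final) for 16 h at 37 C. CCF4 beta-lactamase fluorescence was read; Hill fits gave IC50.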

[8] = qHTS assay for small molecule agonists of the antioxidant response element (ARE) signaling pathway (AID 651741; active = well fitted activation curve with a large enough effect in the signal ratio; the % refers to the signal ratio; also: potency is read from the fitted curve at half-maximal effect; as to activation: % of control where 0% means no effect)
Procedure, shortened: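 ARE-bla HepG2 cells (beta-lactamase reporter under ARE control) were plated at 2,000 cells/well, preincubated 5 h at 37 C/5% CO2, then treated with DMSO-dissolved compounds for 16 h at 37 C; LiveBLAzer B/G FRET substrate added, fluorescence read after 2 h at room temperature.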

[9] = qHTS assay to identify small molecules that stimulate interleukin-8 (IL-8) secretion (AID 651758; active = well fitted activation curve with a large enough effect in the signal ratio; the % refers to the signal ratio; also: potency is read from the fitted curve at half-maximal effect; as to activation: 0% is about no effect)
Procedure, shortened: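 THP-1, 2000 cells/well; cpd 16 h, 37 C; add cryptate + XL665 anti-IL-8 Abs; RT 1-3 h; TR-FRET read.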

[10] = target: Nuclear receptor ROR-gamma (Homo sapiens) (UniProt P51449); assay: qHTS assay for small molecule antagonists of the retinoid-related orphan receptor gamma (ROR-gamma) signaling pathway (AID 651802); also: % is scaled to controls: 0 for no effect and ±100 for the full control effect; nearly all actives have a fitted effect of over 60% in size
Procedure, shortened: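 CHO cells carrying TET-inducible ROR-gamma and an ROR response element–luciferase reporter were exposed to compound, then induced with doxycycline. After 16hr at 37C, luminescence was read; lower signal indicates antagonism.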

[11] = qHTS assay for cell viability of the p53RE-bla HCT-116 cell line (AID 743292); also: % is scaled to controls: 0 for no effect and ±100 for the full control effect; nearly all actives have a fitted effect of over 55% in size
Procedure, shortened: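 Intracellular ATP of p53RE-bla HCT-116 cells measured by luciferase luminescence following 16 h compound incubation at 37 C; DMSO-only wells served as vehicle controls.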

[12] = target: Phospholipid hydroperoxide glutathione peroxidase GPX4 (Homo sapiens) (UniProt P36969); assay: Primary qHTS Assay for Inhibitors of Recombinant Selenoprotein Glutathione Peroxidase 4 (GPX4) (AID 1845192); also: nearly all actives have a fitted effect of over 65% in size; also: potency is read from the fitted curve at half-maximal effect
Procedure, shortened: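 GR-coupled readout: 100 nM GR, 1 mM GSH, 0.5 mM NADPH; NADPH fluorescence (ex 340/em 450 nm) read at t=0 and after 15 min RT. GPX4 200 nM, preincubated 30 min with compound; substrate 0.5 mM CHP.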

[13] = Cell Viability - LYMP2-016 (AID 984); also: % is scaled to controls: 0 for no effect and ±100 for the full control effect; nearly all actives have a fitted effect of over 55% in size
Procedure, shortened: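 Acute toxicity in a Coriell human lymphoblastoid line is scored as loss of intracellular ATP over 24 h of treatment in complete medium. CellTiter-Glo signal is fitted across concentrations with the Hill equation to give AC50.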

[14] = target: Peroxisome proliferator-activated receptor gamma (Homo sapiens) (UniProt P37231); assay: qHTS assay for small molecule antagonists of peroxisome proliferator-activated receptor gamma signaling (AID 588537; active = well fitted inhibition curve with a large enough effect in the signal ratio, with a control signal flat, not every such curve was filed as active; the % refers to the signal ratio;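 also: reporter cells co-stimulated with 50 nM rosiglitazone agonist during compound treatment; % of control where 0% means no effect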)
Procedure, shortened: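 PPAR-gamma-UAS-bla HEK293 cells (3000/well, 1% charcoal/dextran-stripped FBS) were preincubated 6-6.5 h at 37 C, given titrated compounds, then stimulated with 50 nM rosiglitazone for 16 h. Beta-lactamase activity was read with CCF4 dye; IC50 came from Hill fits.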

[15] = qHTS profiling for inhibitors of Plasmodium falciparum proliferation (AID 504749);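 also: 0% = DMSO vehicle and full inhibition = artemisinin control; nearly all actives have a fitted effect of over 60% in size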; conditions: P. falciparum in erythrocytes, SYBR Green DNA, 72 h, at 28.7 µM (top of the series)
Procedure, shortened: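 P. falciparum-infected erythrocytes (0.3% parasitemia, 2.5% hematocrit final) were exposed to compounds for 72 h at 37 C in 5% CO2, then lysed with SYBR Green buffer overnight at room temperature; parasite DNA fluorescence was normalized to artemisinin and DMSO controls.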

[16] = Cellular Toxicity (caspase-3) HepG2 (AID 654);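 also: cells exposed to compound for 16 hours before reading; 0% = DMSO alone and 100% = caspase signal from 100 µM tamoxifen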
Procedure, shortened: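 HepG2 cells (1500/well) in complete medium were treated with compounds for 16 hr at 37 °C. Caspase-3/7 activity was then read as luminescence from peptide-aminoluciferin cleavage. AC50 came from Hill fits, normalized to DMSO and 100 uM tamoxifen.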

[17] = Cell Viability - N2a (AID 540); conditions: N2a mouse neuroblastoma cell viability; activity change, negative = cytotoxicity: at 92.2 µM (top of the series); also: nearly all actives have a fitted effect of over 45% in size; also: potency is read from the fitted curve at half-maximal effect;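 as to activity change, negative = cytotoxicity: plate controls were DMSO alone for no effect and tamoxifen control for full effect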
Procedure, shortened: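 Mouse neuroblastoma N2a cells (1500/well) were preincubated 5 hr at 37 °C, then exposed to compounds for 40 hr at 37 °C in complete medium. Viability was read as intracellular ATP by CellTiter-Glo luminescence; AC50 from Hill fits.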

[18] = target: Luciferin 4-monooxygenase (Photinus pyralis) (UniProt P08659); assay: Biochemical firefly luciferase enzyme assay for NPC (AID 624030);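 also: purified P. pyralis luciferase at 10 nM with luciferin and ATP substrate; 0% = DMSO and -100% = full luciferase inhibition by PTC124 control; nearly all actives have a fitted effect of over 70% in size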
Procedure, shortened: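 Counter-screen for direct inhibition of the luciferase enzyme by approved-drug library compounds, run at 10 nM enzyme in 50 mM Tris acetate (final). Luminescence was read within 5 min of enzyme-buffer addition and normalized to PTC124 versus DMSO (0%).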

[19] = Cellular Toxicity (caspase-3) HUV-EC-C (AID 656);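 also: 0% = DMSO basal and 100% = 100 µM tamoxifen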
Procedure, shortened: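 Read-out: luminescence proportional to caspase 3/7 activity, measured 20 min after adding Caspase-Glo 3/7 reagent. Cells (HUV-EC-C) had received compound for 16 hr at 37°C. Increases relative to DMSO and 100 uM tamoxifen gave concentration-response AC50 values.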

Glucocorticoid receptor (Homo sapiens), sequence (P04150 whole entry, looked up): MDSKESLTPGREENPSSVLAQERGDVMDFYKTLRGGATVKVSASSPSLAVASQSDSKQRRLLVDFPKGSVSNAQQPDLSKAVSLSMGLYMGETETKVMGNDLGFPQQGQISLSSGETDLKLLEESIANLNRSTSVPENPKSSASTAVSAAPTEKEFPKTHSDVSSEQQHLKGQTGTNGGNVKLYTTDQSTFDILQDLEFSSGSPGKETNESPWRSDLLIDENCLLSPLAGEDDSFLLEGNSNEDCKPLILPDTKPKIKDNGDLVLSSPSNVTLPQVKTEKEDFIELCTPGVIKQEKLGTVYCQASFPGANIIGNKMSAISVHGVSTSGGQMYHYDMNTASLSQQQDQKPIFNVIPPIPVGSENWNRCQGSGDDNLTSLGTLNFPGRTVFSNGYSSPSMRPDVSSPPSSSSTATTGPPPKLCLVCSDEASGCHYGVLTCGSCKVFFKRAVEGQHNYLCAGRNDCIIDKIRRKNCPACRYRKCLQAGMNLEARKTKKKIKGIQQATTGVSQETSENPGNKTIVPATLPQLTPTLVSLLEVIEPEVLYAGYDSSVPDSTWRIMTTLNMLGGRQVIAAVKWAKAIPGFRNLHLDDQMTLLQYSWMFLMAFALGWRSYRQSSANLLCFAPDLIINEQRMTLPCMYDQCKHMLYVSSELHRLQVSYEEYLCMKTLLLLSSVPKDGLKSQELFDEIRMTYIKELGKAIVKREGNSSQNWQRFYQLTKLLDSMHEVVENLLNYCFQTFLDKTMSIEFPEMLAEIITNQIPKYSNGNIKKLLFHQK
Nuclear receptor ROR-gamma (Homo sapiens), sequence (P51449 whole entry, looked up): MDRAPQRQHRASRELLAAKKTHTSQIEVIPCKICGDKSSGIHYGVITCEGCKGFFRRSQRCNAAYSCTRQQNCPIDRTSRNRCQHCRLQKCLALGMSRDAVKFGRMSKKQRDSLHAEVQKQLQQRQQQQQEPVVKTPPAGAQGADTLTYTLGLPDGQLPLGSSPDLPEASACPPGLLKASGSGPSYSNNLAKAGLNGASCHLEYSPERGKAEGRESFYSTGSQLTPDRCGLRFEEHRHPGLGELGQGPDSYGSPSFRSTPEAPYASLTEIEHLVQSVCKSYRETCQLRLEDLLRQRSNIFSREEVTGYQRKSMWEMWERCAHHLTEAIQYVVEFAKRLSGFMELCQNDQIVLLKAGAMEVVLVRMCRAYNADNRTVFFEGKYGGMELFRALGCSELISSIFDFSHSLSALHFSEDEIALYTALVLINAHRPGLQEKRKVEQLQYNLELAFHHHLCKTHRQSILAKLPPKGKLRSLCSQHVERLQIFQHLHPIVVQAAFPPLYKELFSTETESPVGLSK
Phospholipid hydroperoxide glutathione peroxidase GPX4 (Homo sapiens), sequence (P36969 whole entry, looked up): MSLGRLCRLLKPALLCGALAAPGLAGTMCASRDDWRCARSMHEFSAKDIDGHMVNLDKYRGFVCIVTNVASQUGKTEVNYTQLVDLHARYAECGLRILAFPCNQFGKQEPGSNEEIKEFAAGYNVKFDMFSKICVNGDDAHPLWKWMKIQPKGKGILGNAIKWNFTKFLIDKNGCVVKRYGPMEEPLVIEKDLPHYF
Bile acid receptor (Homo sapiens), sequence (Q96RI1 whole entry, looked up): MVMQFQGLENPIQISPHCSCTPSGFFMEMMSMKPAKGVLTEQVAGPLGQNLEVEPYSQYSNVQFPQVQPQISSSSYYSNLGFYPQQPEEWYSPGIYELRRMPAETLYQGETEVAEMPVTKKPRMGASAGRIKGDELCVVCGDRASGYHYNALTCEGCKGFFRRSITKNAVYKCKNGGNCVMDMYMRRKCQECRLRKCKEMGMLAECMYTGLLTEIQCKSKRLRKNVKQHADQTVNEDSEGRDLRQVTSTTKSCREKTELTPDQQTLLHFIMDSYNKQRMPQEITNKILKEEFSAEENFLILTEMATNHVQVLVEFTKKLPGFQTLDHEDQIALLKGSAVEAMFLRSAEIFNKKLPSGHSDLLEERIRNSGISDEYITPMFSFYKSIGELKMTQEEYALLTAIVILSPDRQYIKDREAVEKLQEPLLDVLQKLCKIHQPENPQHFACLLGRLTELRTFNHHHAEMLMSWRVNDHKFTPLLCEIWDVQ
Peroxisome proliferator-activated receptor gamma (Homo sapiens), sequence (P37231 whole entry, looked up): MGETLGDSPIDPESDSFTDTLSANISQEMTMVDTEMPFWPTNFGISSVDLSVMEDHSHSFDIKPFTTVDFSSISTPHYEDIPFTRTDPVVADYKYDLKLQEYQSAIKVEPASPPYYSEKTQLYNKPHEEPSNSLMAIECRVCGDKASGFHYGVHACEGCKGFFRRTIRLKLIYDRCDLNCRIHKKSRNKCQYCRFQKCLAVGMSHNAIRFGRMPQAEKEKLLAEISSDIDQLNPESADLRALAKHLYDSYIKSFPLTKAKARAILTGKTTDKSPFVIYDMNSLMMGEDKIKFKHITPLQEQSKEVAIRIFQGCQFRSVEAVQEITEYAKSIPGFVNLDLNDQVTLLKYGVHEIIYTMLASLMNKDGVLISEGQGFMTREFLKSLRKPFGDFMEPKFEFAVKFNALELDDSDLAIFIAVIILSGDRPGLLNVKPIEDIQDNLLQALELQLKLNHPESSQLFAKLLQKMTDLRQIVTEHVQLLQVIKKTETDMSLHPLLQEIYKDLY
Estrogen receptor (Homo sapiens), sequence (P03372 whole entry, looked up): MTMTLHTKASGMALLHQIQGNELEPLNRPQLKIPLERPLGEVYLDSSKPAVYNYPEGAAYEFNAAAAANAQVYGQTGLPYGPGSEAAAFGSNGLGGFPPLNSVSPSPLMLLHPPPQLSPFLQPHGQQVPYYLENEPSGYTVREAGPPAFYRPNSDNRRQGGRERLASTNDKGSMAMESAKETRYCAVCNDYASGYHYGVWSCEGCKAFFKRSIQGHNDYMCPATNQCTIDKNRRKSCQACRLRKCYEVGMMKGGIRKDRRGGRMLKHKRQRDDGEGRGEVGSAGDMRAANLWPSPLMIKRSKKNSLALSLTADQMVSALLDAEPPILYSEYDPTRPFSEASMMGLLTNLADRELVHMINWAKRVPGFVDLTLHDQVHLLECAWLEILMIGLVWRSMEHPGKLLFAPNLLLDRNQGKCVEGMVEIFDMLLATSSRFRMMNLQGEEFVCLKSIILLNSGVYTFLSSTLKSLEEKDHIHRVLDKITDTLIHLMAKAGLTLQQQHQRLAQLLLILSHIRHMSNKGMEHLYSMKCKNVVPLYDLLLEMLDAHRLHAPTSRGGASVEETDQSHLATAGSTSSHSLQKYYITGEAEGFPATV
Peroxisome proliferator-activated receptor delta (Homo sapiens), sequence (Q03181 whole entry, looked up): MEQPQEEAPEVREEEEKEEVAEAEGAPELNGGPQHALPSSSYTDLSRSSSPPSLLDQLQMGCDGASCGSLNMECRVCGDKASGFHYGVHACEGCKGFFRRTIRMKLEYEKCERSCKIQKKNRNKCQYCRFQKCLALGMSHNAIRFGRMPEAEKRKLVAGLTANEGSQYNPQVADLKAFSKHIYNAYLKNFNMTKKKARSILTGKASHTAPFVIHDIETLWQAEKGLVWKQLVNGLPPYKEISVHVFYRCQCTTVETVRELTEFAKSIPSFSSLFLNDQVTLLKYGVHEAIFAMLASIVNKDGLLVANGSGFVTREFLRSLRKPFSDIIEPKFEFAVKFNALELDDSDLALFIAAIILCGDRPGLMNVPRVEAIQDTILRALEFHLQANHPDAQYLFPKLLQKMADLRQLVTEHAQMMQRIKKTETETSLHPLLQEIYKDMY
Vitamin D3 receptor (Homo sapiens), sequence (P11473 whole entry, looked up): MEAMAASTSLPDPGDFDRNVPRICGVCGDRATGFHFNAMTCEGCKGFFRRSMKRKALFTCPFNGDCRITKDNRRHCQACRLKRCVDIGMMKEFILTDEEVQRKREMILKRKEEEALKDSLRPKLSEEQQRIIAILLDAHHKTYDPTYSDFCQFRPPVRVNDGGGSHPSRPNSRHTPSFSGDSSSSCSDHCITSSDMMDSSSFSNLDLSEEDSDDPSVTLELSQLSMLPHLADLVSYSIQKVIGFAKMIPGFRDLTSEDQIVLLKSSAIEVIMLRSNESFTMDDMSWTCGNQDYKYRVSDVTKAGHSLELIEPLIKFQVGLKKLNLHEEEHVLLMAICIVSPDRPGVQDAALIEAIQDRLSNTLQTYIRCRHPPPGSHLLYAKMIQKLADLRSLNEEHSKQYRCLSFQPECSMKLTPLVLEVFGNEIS
Luciferin 4-monooxygenase (Photinus pyralis), sequence (P08659 whole entry, looked up): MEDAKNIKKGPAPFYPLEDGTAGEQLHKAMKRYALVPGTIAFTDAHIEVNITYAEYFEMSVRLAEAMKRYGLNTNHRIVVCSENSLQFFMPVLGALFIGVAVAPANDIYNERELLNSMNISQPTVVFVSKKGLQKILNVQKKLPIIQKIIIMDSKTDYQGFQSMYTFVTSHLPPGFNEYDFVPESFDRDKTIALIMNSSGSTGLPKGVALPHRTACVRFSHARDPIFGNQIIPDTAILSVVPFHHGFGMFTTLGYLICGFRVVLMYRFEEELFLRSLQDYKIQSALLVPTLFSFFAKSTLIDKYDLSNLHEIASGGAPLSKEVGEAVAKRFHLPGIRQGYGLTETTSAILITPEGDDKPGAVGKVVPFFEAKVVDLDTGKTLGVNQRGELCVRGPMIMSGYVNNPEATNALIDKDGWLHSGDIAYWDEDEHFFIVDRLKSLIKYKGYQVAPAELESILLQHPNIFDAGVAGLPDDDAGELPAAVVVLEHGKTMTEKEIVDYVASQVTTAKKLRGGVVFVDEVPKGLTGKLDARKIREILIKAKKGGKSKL

C=Cc1ccccc1Cl
inactive: Potency [1] | Potency [2] | outcome [3] | Potency [4] | Potency [6] | outcome [7] | Potency [8] | Potency [9] | Potency [10] | Potency [11]
-3.33%: max response [5]

CO[C@H]1/C=C\O[C@@]2(C)Oc3c(C)c(O)c4c(O)c(c(/C=N/N5CCN(C6CCCC6)CC5)c(O)c4c3C2=O)NC(=O)/C(C)=C\C=C/[C@H](C)[C@H](O)[C@@H](C)[C@@H](O)[C@@H](C)[C@H](OC(C)=O)[C@@H]1C
active: Potency [12] 10 µM

Cc1ccc([N+](=O)[O-])cc1N
inactive: Potency [13] | Potency [2] | outcome [3] | Potency [6] | outcome [14] | outcome [7] | Potency [10]
18.4% and -6.91%: max response [5]

NC1=NC(S)C2N=CN=C2N1 (centres undefined)
inactive: outcome [7] | Potency [10] | activity, negative = inhibition ([15]; parasite line A) 3.76% | activity, negative = inhibition ([15]; parasite line B) -5.29%
active: Potency [4] 7.08 µM | Potency [8] 33.5 µM | Potency [9] 66.8 µM

CCC1OC(=O)C(C)C(OC2CC(C)(OC)C(O)C(C)O2)C(C)C(OC2OC(C)CC(N(C)C)C2O)C(C)(O)CC(C)C2NC(COCCOC)OC(C2C)C1(C)O (centres undefined)
inactive: Potency [12]

CCCCCCCCCCCCCCC1CO1 (centres undefined)
inactive: outcome [16] | Potency [1] | Potency [2] | Potency [4] | Potency [6] | outcome [14] | outcome [7] | Potency [8] | Potency [10] | Potency [11]
14.3%: max response [5]

CC(C)(C)NC(=O)[C@@H]1C[C@@H]2CCCC[C@H]2CN1C[C@@H](O)[C@H](Cc1ccccc1)NC(=O)[C@H](CC(N)=O)NC(=O)c1ccc2ccccc2n1
inactive: Potency [12]

NCCC[C@H](NC(=O)[C@@H]1CCCN1C(=O)[C@@H]1CSSC[C@H](N)C(=O)N[C@@H](Cc2ccc(O)cc2)C(=O)N[C@@H](Cc2ccccc2)C(=O)N[C@@H](CCC(N)=O)C(=O)N[C@@H](CC(N)=O)C(=O)N1)C(=O)NCC(N)=O
active: Potency [12] 25.1 µM

CCCCOCCO
inactive: outcome [16] | Potency [2] | outcome [3] | Potency [4] | Potency [6] | outcome [14] | outcome [7] | Potency [8] | Potency [9] | Potency [10] | Potency [11]
1.73% and 13.5% and -16.7%: max response [5]

Cn1c(=O)cc(N2CCC[C@@H](N)C2)n(Cc2cc(F)ccc2C#N)c1=O
inactive: Potency [12]

CC1(C)CC(N=C=O)CC(C)(CN=C=O)C1 (centres undefined)
inactive: activity change, negative = cytotoxicity [17] 6.51% | Potency [2] | outcome [3] | outcome [14] | outcome [7] | Potency [8] | Potency [10]

O=NCc1ccc([N+](=O)[O-])o1
inactive: Potency [18] | Potency [12] | activity, negative = inhibition ([15]; parasite line A) -23.3% | activity, negative = inhibition ([15]; parasite line B) 5.01%

Cc1cc2nc3c(=O)[nH]c(=O)nc-3n(C[C@@H](O)[C@@H](O)[C@@H](O)COP(=O)(O)O)c2cc1C
active: Potency [12] 2.55 µM

Nc1ccc(Cl)cc1Cl
65.7% and 18%: max response [5]
inactive: activity change, negative = cytotoxicity [17] 7.32% | outcome [16] | Potency [13] | Potency [2] | outcome [3] | Potency [4] | Potency [6] | outcome [14] | Potency [10]

C[N+]1(C)C2CC[C@H]1CC(OC(=O)C(O)c1ccccc1)C2 (some centres undefined)
inactive: Potency [12]

Clc1ccc(CCCOCCCN2CCCCC2)cc1
inactive: Potency [12]

O=C1c2ccccc2C(=O)C1c1ccc2ccccc2n1
active: Potency [17] 31.6 µM | Potency [2] 1 µM | Potency [8] 1.37 µM and 1.5 µM
inactive: outcome [16] | Potency [13] | Potency [4] | outcome [14] | outcome [7]

Cc1cnc(C(=O)N[C@H]2CCCCC/C=C/[C@@H]3C[C@@]3(C(=O)NS(=O)(=O)C3CC3)NC(=O)[C@@H]3C[C@@H](Oc4nc5ccccc5c5ccccc45)CN3C2=O)cn1
active: Potency [12] 3.98 µM

CO/N=C(\C(=O)N[C@@H]1C(=O)N2C(C(=O)O)=C(Cn3ccc(=N)n3CCO)CS[C@H]12)c1csc(N)n1
inactive: Potency [12]

c1ccccc1
inactive: activity change, negative = cytotoxicity [17] -0.296% and -3.09% | outcome [19] | Potency [2] | outcome [3] | Potency [4] | outcome [14] | outcome [7] | Potency [8] | Potency [9] | Potency [10]

CCCCC(CC)CN (centres undefined)
75 µM (active) and inactive: Potency [9]
inactive: activity change, negative = cytotoxicity [17] -20.4% and 2.62% | outcome [16] | Potency [1] | Potency [2] | Potency [4] | Potency [6] | outcome [14] | outcome [7] | Potency [8] | Potency [10]
-11.9% and 2.89%: max response [5]

CCCCCCCCCCCCCCCC(=O)OCC=C(C)C=CC=C(C)C=CC1=C(C)CCCC1(C)C
inactive: Potency [12]

CCO
inactive: activity change, negative = cytotoxicity [17] -0.0856% | Potency [13] | Potency [2] | outcome [3] | Potency [4] | Potency [6] | outcome [14] | outcome [7] | Potency [8] | Potency [9] | Potency [10]
-20.9%: max response [5]

O=C(O)c1ccc(O)cc1O
43.1%: max response [5]
inactive: activity change, negative = cytotoxicity [17] 7.6% and 11% | outcome [19] | Potency [13] | outcome [3] | Potency [4] | Potency [6] | outcome [14] | outcome [7] | Potency [8] | Potency [9] | Potency [10]

Cc1ccc(N)c([N+](=O)[O-])c1
-16.3% and -11.9%: max response [5]
inactive: outcome [19] | Potency [2] | Potency [4] | Potency [6] | outcome [14] | outcome [7]

CC1CC2C3CCC4=CC(=O)C=CC4(C)C3(F)C(O)CC2(C)C1(O)C(=O)COC(=O)c1cccc(S(=O)(=O)O)c1 (centres undefined)
active: Potency [12] 20 µM

CO[C@H]1O[C@@H]2O[C@@]3(C)CC[C@H]4[C@H](C)CC[C@@H]([C@@H]1C)[C@@]24OO3
inactive: Potency [12]

CCCCCCCCCCCCCCCC(=O)OCC(O)C1OC(=O)C(O)=C1O (centres undefined)
inactive: Potency [18]
active: Potency [12] 7.08 µM

C[C@@H](O)[C@H]1C(=O)N2C(C(=O)O)=C(S[C@@H]3CN[C@H](C(=O)Nc4cccc(C(=O)O)c4)C3)[C@H](C)[C@H]12
inactive: Potency [12]

COc1c2ccoc2cc2oc(=O)ccc12
inactive: outcome [16] | outcome [19] | Potency [1] | Potency [2] | outcome [14] | outcome [7] | Potency [10]
